Results: PubChem BioAssay (NCI)
Compounds without any hit were thinned out: in the full panel of roughly 83,000, 20% have a hit.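 The test compound was applied at a single concentration to cells in 96-well plates for 48 hours, and percent growth was recorded.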 Unmarked numbers belong to inactive results. Active and inactive are the calls of the source. How the source made its calls: active means growth percent below 10; inactive means the rest.

system: MDA-MB-468 breast; assay: NCI-60 one-dose screen, 48 h (100 = growth as untreated, 0 = no growth, -100 = all killed); settings: 10 µM unless noted

SMILES | growth
O=C(Nc1ccc(S(=O)(=O)F)cc1)Oc1ccccc1 | 97.6%
Cn1cc(-c2csc(-c3cn(CCCCN4CCCCC4)c4ccccc34)n2)c2cccnc21 | -26.9% (active)
C[C@@H]1CCC2[C@@H](C)[C@H](OC(=O)CCC(=O)NCCNC(=O)Cc3cc(=O)oc4cc(N(C)C)ccc34)O[C@@H]3O[C@]4(C)CC[C@@H]1C23OO4 (stereo partly drawn) | 63.7%
CCC(CC)(c1ccccc1)C(OC(N)=O)c1ccccc1 (stereo not drawn) | 75.8%
O=[P+](O)c1ccccc1 | 114%
NC(Cc1ccc2c(c1)OCO2)c1ccc2c(c1)OCO2 (stereo not drawn) | 96%
CCN(CC)CCOc1c(C(C)C)cccc1C(C)C | 88.1%
[Cl][Hg][n]1cnc2c(Cl)c(Cl)c(Cl)cc21 | 115%
